Our source for the PXC50 values is ChEMBL document CHEMBL3988442, “University of Dundee, Small-Polar-MMV Screening Library” (2021).

The target in the experiment is T1, Methionyl-tRNA synthetase, putative (Leishmania donovani (strain BPK282A1)) (UniProt E9BF75).
T1 sequence (whole entry): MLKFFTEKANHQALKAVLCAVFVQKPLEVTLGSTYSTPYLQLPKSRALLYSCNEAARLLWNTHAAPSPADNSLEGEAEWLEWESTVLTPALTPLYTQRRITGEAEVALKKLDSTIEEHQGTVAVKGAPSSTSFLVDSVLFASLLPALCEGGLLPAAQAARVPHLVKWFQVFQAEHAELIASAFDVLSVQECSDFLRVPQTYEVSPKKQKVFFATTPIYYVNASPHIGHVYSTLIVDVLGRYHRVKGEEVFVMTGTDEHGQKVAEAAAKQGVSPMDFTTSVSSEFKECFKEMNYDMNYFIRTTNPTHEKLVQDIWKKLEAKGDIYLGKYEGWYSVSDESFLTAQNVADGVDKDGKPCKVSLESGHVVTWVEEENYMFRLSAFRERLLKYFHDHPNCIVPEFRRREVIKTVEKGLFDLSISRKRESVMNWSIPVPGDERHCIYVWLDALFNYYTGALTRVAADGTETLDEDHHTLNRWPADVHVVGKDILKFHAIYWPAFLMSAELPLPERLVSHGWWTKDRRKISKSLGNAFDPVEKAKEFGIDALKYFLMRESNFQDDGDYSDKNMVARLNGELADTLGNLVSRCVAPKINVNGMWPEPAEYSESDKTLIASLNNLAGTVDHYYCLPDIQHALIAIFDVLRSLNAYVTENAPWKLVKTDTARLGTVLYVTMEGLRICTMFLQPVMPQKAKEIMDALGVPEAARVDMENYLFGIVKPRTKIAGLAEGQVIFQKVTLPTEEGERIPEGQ
As to the kind of experiment: Leishmania donovani Methionine tRNA synthetase (LdMetRS):v7. Dose response assay. The format is functional. The arrangement: conc 80 nM, time 150 minutes.

Some results are limits rather than exact numbers.

For `Cc1nc(N(C)Cc2cccnc2)c2c(C)c(C)sc2n1`, the PXC50 is less than 4 (MAX_EFFECT 19.78609626) and less than 4 (MAX_EFFECT 20.76502732).
Turning to `O=C(NCC1CCCCC1)c1cc(=O)c2ccc(F)c(O)c2o1`, the PXC50 (MAX_EFFECT 5.182341651) is less than 4 and the PXC50 (MAX_EFFECT -0.4784689) was less than 4.
Regarding `Nc1noc2ccc(-c3cnc4ccc(NCc5ccncc5)nn34)cc12`, the PXC50 is less than 4 (MAX_EFFECT 14.75826972) and less than 4 (MAX_EFFECT 25.87719298).
On to `NC(=O)c1ccc(Cl)cc1Cl`, for which the PXC50 by setting is: (MAX_EFFECT 4.967602592) less than 3; (MAX_EFFECT 16.92015209) less than 3.
`FC1(F)CCN(Cc2cccnc2)CC12CCN(c1cnccn1)C2` (stereo not given): the PXC50 (MAX_EFFECT 4.081632653) was less than 4 and the PXC50 (MAX_EFFECT 6.355140187) is less than 4.
On to `OB1OCc2cc(C(F)(F)F)ncc21`, for which the PXC50 runs as follows: (MAX_EFFECT 8.490566038) less than 4; (MAX_EFFECT 11.87214612) less than 4.
For `Fc1ccc(Nc2nc(-c3ccccn3)cs2)cc1`, the PXC50 is, setting by setting: (MAX_EFFECT 22.79069767) less than 4; (MAX_EFFECT 23.07692308) less than 4.
Consider `Cc1sc2nc(C(F)(F)F)nc(N3CCCN(C)CC3)c2c1C`, for which the PXC50 runs as follows: (MAX_EFFECT 3.916449086) less than 4; (MAX_EFFECT 8.877284595) less than 4.
As to `CS(=O)(=O)N1CCN(c2ccc3ncc(C(=O)NC4CCCC4)cn23)CC1`, the PXC50 (MAX_EFFECT 7.456140351) is less than 4 and the PXC50 (MAX_EFFECT 9.895833333) was less than 4.
On to `CC(C)(CN)COc1cccc(F)c1Oc1ccc(Cl)cc1`, for which the PXC50 is less than 4 (MAX_EFFECT 16.84434968) and less than 4 (MAX_EFFECT 20.08281573).
`O=C(NCC1(O)CCCCC1)c1cc(=O)c2cc(F)cc(O)c2o1`: the PXC50 reads like this: (MAX_EFFECT 3.03030303) less than 4; (MAX_EFFECT 5.182341651) less than 4.
In the case of `Cc1nc(N2CCN(CCO)CC2)c2c(-c3cccs3)csc2n1`, the PXC50 is less than 4 (MAX_EFFECT 9.693877551) and less than 4 (MAX_EFFECT 12.37373737).
In the case of `Cc1nc(N2CCCC2)c2c3c(sc2n1)CCCC3`, the PXC50 (MAX_EFFECT 9.895833333) is less than 4 and the PXC50 (MAX_EFFECT 12.71929825) is less than 4.
In the case of `Cc1cc(C)n(-c2nc(N(C)C)c3c4c(sc3n2)CCCC4)n1`, the PXC50 (BOTTOM 3.265302341, HILLSLOPE 1.809282706, MAX_EFFECT 78.125, TOP 100.0) came to 4.28 and the PXC50 (BOTTOM 6.620107204, HILLSLOPE 2.145601955, MAX_EFFECT 79.8245614, TOP 100.0) was 4.28.
Turning to `CNC(=O)CNc1nc(C)nc2sc3c(c12)CCC3`, the PXC50 was less than 4 (MAX_EFFECT 7.888040712) and less than 4 (MAX_EFFECT 9.319899244).
For `CS(=O)(=O)N1CCN(c2ccc3ccc(C(=O)NCCS(=O)(=O)N4CCOCC4)cn23)CC1`, the PXC50 by setting is: (BOTTOM 0.75923045, HILLSLOPE 2.636958023, MAX_EFFECT 55.02392344, TOP 52.30756256) 5; (BOTTOM 6.938223691, HILLSLOPE 3.502169957, MAX_EFFECT 60.32906764, TOP 60.07357055) 4.85.
As to `N#Cc1cccc(Nc2nccc(N3CCC(NS(=O)(=O)c4cccc(C#N)c4)CC3)n2)c1`, the PXC50 was less than 4 (MAX_EFFECT 35.34883721) and less than 4 (MAX_EFFECT 46.85314685).
As for `Cc1sc2nc(CN3CCOCC3)nc(NCCO)c2c1C`, the PXC50 runs as follows: (MAX_EFFECT 7.650273224) less than 4; (MAX_EFFECT 8.021390374) less than 4.
In the case of `CC(O)c1ccc(Cl)cc1Cl` (stereo not given), the PXC50 is less than 3 (MAX_EFFECT 7.559395248) and less than 3 (MAX_EFFECT 15.39923954).
As to `Cc1nc(N2CCCCCC2)c2ccsc2n1`, the PXC50 is less than 4 (MAX_EFFECT 9.6) and less than 4 (MAX_EFFECT 10.05291005).
Compound `Cc1nc(N[C@H](C(=O)O)C(C)C)c2c3c(sc2n1)CCCC3` registered a PXC50 (MAX_EFFECT 7.978723404) of less than 4 and a PXC50 (MAX_EFFECT 8.29015544) of less than 4.
Take `CS(=O)(=O)N1CCN(c2ccc3ccc(C(=O)NCCN4CCOCC4)cn23)CC1`: the PXC50 stood at 4.88 (BOTTOM 1.032447983, HILLSLOPE 3.01577023, MAX_EFFECT 61.72248804, TOP 62.04525005) and 4.83 (BOTTOM -0.949038422, HILLSLOPE 2.220287811, MAX_EFFECT 68.73857404, TOP 70.86130279).
With `Cc1nc(N2CCC(C(N)=O)CC2)c2c3c(sc2n1)CC(C)CC3` (stereo not given), the PXC50 is, setting by setting: (MAX_EFFECT 5.852417303) less than 4; (MAX_EFFECT 9.319899244) less than 4.
In turn, `CCc1ccc(CN(C)Cc2nc(N)c3c(C)c(C)sc3n2)cc1` showed a PXC50 (MAX_EFFECT 28.57142857) of less than 4 and a PXC50 (MAX_EFFECT 30.4) of less than 4.
For `CCNc1nc(CC)nc2sc(CC)cc12`, the PXC50 is, setting by setting: (MAX_EFFECT 7.537688442) less than 4; (MAX_EFFECT 11.05651106) less than 4.
Take `COc1cccc(-c2cc(C(F)(F)F)nc(N3CCCC3)n2)c1`: the PXC50 is less than 4 (MAX_EFFECT 5.303030303) and less than 4 (MAX_EFFECT 7.142857143).
As for `Cc1nc(N2CCCC(O)C2)c2c3c(sc2n1)CCCC3` (stereo not given), the PXC50 was less than 4 (MAX_EFFECT 9.649122807) and less than 4 (MAX_EFFECT 16.66666667).
With `Cc1nc(NCC2COCCO2)c2c3c(sc2n1)CCC3` (stereo not given), the PXC50 reads like this: (MAX_EFFECT 5.303030303) less than 4; (MAX_EFFECT 6.632653061) less than 4.
For `CCc1nc(NCCCOC)c2c3c(sc2n1)CCC3`, the PXC50 is less than 4 (MAX_EFFECT 10.43256997) and less than 4 (MAX_EFFECT 14.35768262).
In turn, `O=C(NCC1(O)CCCCC1)c1cc(=O)c2ccc(F)c(O)c2o1` registered a PXC50 (MAX_EFFECT 5.582137161) of less than 4 and a PXC50 (MAX_EFFECT 7.485604607) of less than 4.
